Structures are written as SMILES. Screen size: about 3,200 compounds; about 300 (9.4%) showed activity. What follows is part of a selection rich in actives, with near analogues and random picks from the rest. Values without a mark were called inactive.

The test system of this assay is A673/TR/shEF. Kind of assay: cell viability (LOESS-normalised, relative to median of negative controls) (log2 ratio); higher = more viable cells (less compound effect), active = hit call of the paper (over 3 MAD below the median). To be noted: treatment time: 72 h. An outline of the steps: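 A673/TR/shEF Ewing sarcoma cells (1,500 per well, 384-well plates) were grown with or without doxycycline to induce EWS-FLI1 shRNA knockdown, starting 24 h before compounds. Library compounds at two or more concentrations, with DMSO controls, were added for three days. Cell viability was read by CellTiter-Glo luminescence on an Envision reader, then LOESS-corrected per plate, divided by the median of negative controls and log2-transformed. Hits were wells at least three median absolute deviations from the median of all screened wells.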

[1] abbreviates: 0.25 µM, library screen: screen1, EWS-FLI1 expression: high (no doxycycline).
The mark [2] stands for this setting: 0.25 µM, library screen: screen1, EWS-FLI1 expression: low (doxycycline-induced shRNA knockdown).
Setting [3] is: 2.5 µM, library screen: screen1, EWS-FLI1 expression: high (no doxycycline).
[4] abbreviates: 2.5 µM, library screen: screen1, EWS-FLI1 expression: low (doxycycline-induced shRNA knockdown).
Where [5] appears, read: 0.25 µM, library screen: screen2, EWS-FLI1 expression: high (no doxycycline).
[6] abbreviates: 0.25 µM, library screen: screen2, EWS-FLI1 expression: low (doxycycline-induced shRNA knockdown).
Where [7] appears, read: 2.5 µM, library screen: screen2, EWS-FLI1 expression: high (no doxycycline).
[8] abbreviates: 2.5 µM, library screen: screen2, EWS-FLI1 expression: low (doxycycline-induced shRNA knockdown).
Where [9] appears, read: 0.103 µM, library screen: screen3, EWS-FLI1 expression: high (no doxycycline).
[10] abbreviates: 0.103 µM, library screen: screen3, EWS-FLI1 expression: low (doxycycline-induced shRNA knockdown).
[11] abbreviates: 0.308 µM, library screen: screen3, EWS-FLI1 expression: high (no doxycycline).
Setting [12] is: 0.308 µM, library screen: screen3, EWS-FLI1 expression: low (doxycycline-induced shRNA knockdown).
Setting [13] is: 0.926 µM, library screen: screen3, EWS-FLI1 expression: high (no doxycycline).
The mark [14] stands for this setting: 0.926 µM, library screen: screen3, EWS-FLI1 expression: low (doxycycline-induced shRNA knockdown).
[15] abbreviates: 2.8 µM, library screen: screen3, EWS-FLI1 expression: high (no doxycycline).
The mark [16] stands for this setting: 2.8 µM, library screen: screen3, EWS-FLI1 expression: low (doxycycline-induced shRNA knockdown).
Setting [17] is: 8.3 µM, library screen: screen3, EWS-FLI1 expression: high (no doxycycline).
Where [18] appears, read: 8.3 µM, library screen: screen3, EWS-FLI1 expression: low (doxycycline-induced shRNA knockdown).
The mark [19] stands for this setting: 25 µM, library screen: screen3, EWS-FLI1 expression: high (no doxycycline).
[20] abbreviates: 25 µM, library screen: screen3, EWS-FLI1 expression: low (doxycycline-induced shRNA knockdown).

Consider `CCOC(=O)c1c(C)cc(O)cc1O`, for which the “cell viability (log2)” value reads like this: under setting [1], 0.0788; under setting [2], 0.0693; under setting [3], 0.0357; under setting [4], 0.0819.

Take `CC1=C(C(=O)OC2CCCC2)C(c2coc3ccccc3c2=O)C2=C(CC(C)(C)CC2=O)N1` (stereo not drawn): the “cell viability (log2)” value under setting [1] is 0.0783, the “cell viability (log2)” value under setting [2] is 0.0738, the “cell viability (log2)” value under setting [3] was 0.145 and the “cell viability (log2)” value under setting [4] was 0.0146.

As to `C#CCN(C)Cc1ccccc1`, the “cell viability (log2)” value is, setting by setting: under setting [1], 0.0858; under setting [2], 0.0954; under setting [5], 0.078; under setting [6], -0.0346; under setting [3], 0.175; under setting [4], 0.102. For the same molecule, the “cell viability (log2)” value runs as follows: under setting [7], -1.76 (active); under setting [8], -2.08 (active).

As for `C#CCN(C)CCCOc1ccc(Cl)cc1Cl`, the “cell viability (log2)” value was 0.27 under setting [5], 0.097 under setting [6], 0.132 under setting [7] and 0.147 under setting [8].

For `CN(C)CCN(Cc1ccccc1)c1ccccn1`, the “cell viability (log2)” value was 0.0764 under setting [1], 0.111 under setting [2], 0.247 under setting [3] and 0.229 under setting [4].

As to `COc1ccc(CN2CCN(Cc3ccc(OC)c(OC)c3OC)CC2)cc1Br`, the “cell viability (log2)” value is 0.104 under setting [1], 0.0582 under setting [2], 0.0165 under setting [3] and 0.0422 under setting [4].

Turning to `Cc1ccc(OCC(=O)N2CCC(C)CC2)c(C)c1`, the “cell viability (log2)” value under setting [1] is 0.0605, the “cell viability (log2)” value under setting [2] was 0.118, the “cell viability (log2)” value under setting [3] is 0.14 and the “cell viability (log2)” value under setting [4] is 0.114.

Consider `COc1ccc2c(c1)CCC1=CC(=O)CC[C@@]12C`, for which the “cell viability (log2)” value is 0.0515 under setting [1], 0.00881 under setting [2], 0.19 under setting [3] and 0.155 under setting [4].

Consider `CC1C2C(CC3C4CC[C@@H]5CC(=O)CC[C@]5(C)C4CC[C@@]32C)OC12CC[C@@H](C)CO2` (stereo partly drawn), for which the “cell viability (log2)” value under setting [1] is 0.0621, the “cell viability (log2)” value under setting [2] was 0.0593, the “cell viability (log2)” value under setting [3] was 0.124 and the “cell viability (log2)” value under setting [4] is 0.0882.

Take `COCCN1C(=O)/C(=C\c2ccc(-c3ccc(Br)cc3)o2)SC1=S`: the “cell viability (log2)” value by setting is: under setting [1], 0.0753; under setting [2], 0.00476; under setting [3], 0.101; under setting [4], 0.0615.

On to `CCCCCN(CCCCC)C(=O)C(CCC(=O)O)NC(=O)c1ccc(Cl)c(Cl)c1` (stereo not drawn), for which the “cell viability (log2)” value reads like this: under setting [5], 0.131; under setting [6], 0.0648; under setting [7], 0.114; under setting [8], 0.0564.

On to `CN(Cc1cnc2nc(N)nc(N)c2n1)c1ccc(C(=O)N[C@@H](CCC(=O)O)C(=O)O)cc1`, for which the “cell viability (log2)” value by setting is: (0.025 µM, library screen: screen2, EWS-FLI1 expression: high (no doxycycline)) 0.0134; (0.025 µM, library screen: screen2, EWS-FLI1 expression: low (doxycycline-induced shRNA knockdown)) 0.0597; under setting [9], -0.0597; under setting [10], 0.0506; under setting [5], -0.406 (active); under setting [6], 0.0894. Moreover, the “cell viability (log2)” value is -0.512 (active) under setting [11]; 0.0568 under setting [12]; -0.53 (active) under setting [13]; 0.0108 under setting [14]; -0.754 (active) under setting [7]; 0.0271 under setting [8]. Also, the “cell viability (log2)” value is, setting by setting: under setting [15], -0.711 (active); under setting [16], 0.0377; under setting [17], -0.751 (active); under setting [18], 0.0521; (25 µM, library screen: screen2, EWS-FLI1 expression: high (no doxycycline)) -0.743 (active); (25 µM, library screen: screen2, EWS-FLI1 expression: low (doxycycline-induced shRNA knockdown)) 0.0873. Further, the “cell viability (log2)” value was -0.797 (active) under setting [19] and 0.0291 under setting [20].

As for `CN(Cc1cnc2nc(N)nc(N)c2n1)c1ccc(C(=O)N[C@H](CCC(=O)O)C(=O)O)cc1`, the “cell viability (log2)” value is 0.209 under setting [5], 0.115 under setting [6], 0.0762 under setting [7] and 0.165 under setting [8].

Take `Nc1nc(=O)c2nc(CNc3ccc(C(=O)N[C@@H](CCC(=O)O)C(=O)O)cc3)cnc2[nH]1`: the “cell viability (log2)” value is 0.0181 under setting [1], 0.031 under setting [2], 0.0902 under setting [3] and 0.0775 under setting [4].

On to `O=C(O)CCC(NC(=O)c1ccccc1C(=O)O)C(=O)O` (stereo not drawn), for which the “cell viability (log2)” value is, setting by setting: under setting [5], 0.0764; under setting [6], 0.0149; under setting [7], 0.157; under setting [8], 0.0718.

Turning to `Nc1nc(N)c2nc(CNc3ccc(C(=O)N[C@@H](CCC(=O)O)C(=O)O)cc3)cnc2n1`, the “cell viability (log2)” value by setting is: under setting [1], -1.62 (active); under setting [2], -0.186 (active); under setting [5], 0.137; under setting [6], 0.126; under setting [3], 0.122; under setting [4], 0.141. The “cell viability (log2)” value is 0.123 under setting [7] and 0.134 under setting [8].

On to `CC(=O)O[C@H]1CC2(C)[C@@H](C[C@@H](O)[C@H]3[C@@]4(C)CC[C@@H](O)[C@@H](C)[C@@H]4CC[C@@]32C)/C1=C(/CCC=C(C)C)C(=O)O` (stereo partly drawn), for which the “cell viability (log2)” value reads like this: under setting [5], 0.0714; under setting [6], 0.0604; under setting [7], 0.159; under setting [8], 0.0152.

Consider `CC1CCC2(CO)CCC3(C)C(=CCC4C5(C)CCC(O)C(C)(C)C5CCC43C)C2C1C` (stereo not drawn), for which the “cell viability (log2)” value is, setting by setting: under setting [1], 0.00774; under setting [2], -0.0265; under setting [3], 0.0749; under setting [4], 0.092.

In the case of `Cn1cnc2c(F)c(Nc3ccc(Br)cc3Cl)c(C(=O)NOCCO)cc21`, the “cell viability (log2)” value reads like this: under setting [9], -0.0515; under setting [10], 0.111; under setting [11], -0.109; under setting [12], 0.0965; under setting [13], -0.189 (active); under setting [14], 0.113. Further, the “cell viability (log2)” value was -0.222 (active) under setting [15]; 0.014 under setting [16]; -0.293 (active) under setting [17]; 0.0549 under setting [18]; -0.303 (active) under setting [19]; -0.089 under setting [20].

With `Cc1ccccc1CN1CCN(Cc2ccco2)CC1`, the “cell viability (log2)” value is, setting by setting: under setting [1], 0.12; under setting [2], 0.0129; under setting [3], 0.0799; under setting [4], -0.0931.

Take `Cc1ccc(CN2CCN(Cc3c[nH]c4ccccc34)CC2)cc1`: the “cell viability (log2)” value by setting is: under setting [1], 0.0521; under setting [2], 0.0225; under setting [3], 0.104; under setting [4], 0.0231.

Take `CC(=O)c1cc2c(cc1O)OC(C)(C)C=C2`: the “cell viability (log2)” value is 0.16 under setting [1], -0.0151 under setting [2], 0.126 under setting [3] and 0.0912 under setting [4].

Regarding `CC(C)N1C(=O)C(=Cc2ccccc2F)SC1=S`, the “cell viability (log2)” value is 0.0965 under setting [1], 0.0324 under setting [2], 0.0812 under setting [3] and -0.039 under setting [4].

For the molecule `CC(C(=O)O)N1C(=O)C(=Cc2ccccn2)SC1=S` (stereo not drawn), the “cell viability (log2)” value is -2.05 (active) under setting [1], -1.9 (active) under setting [2], 0.144 under setting [3] and 0.106 under setting [4].

Source of the values: the supplement of paper PMC6089552.
